Test results taken from ChEMBL document CHEMBL2218924, “A broad activity screen in support of a chemogenomic map for kinase signalling research and drug discovery” (Biochem J, 2013).

These molecules were tested against Serine/threonine-protein kinase PAK 4 (Homo sapiens) (UniProt O96013). Settings: at 10 µM.
Chain of Serine/threonine-protein kinase PAK 4 (Homo sapiens) (O96013 whole entry, looked up): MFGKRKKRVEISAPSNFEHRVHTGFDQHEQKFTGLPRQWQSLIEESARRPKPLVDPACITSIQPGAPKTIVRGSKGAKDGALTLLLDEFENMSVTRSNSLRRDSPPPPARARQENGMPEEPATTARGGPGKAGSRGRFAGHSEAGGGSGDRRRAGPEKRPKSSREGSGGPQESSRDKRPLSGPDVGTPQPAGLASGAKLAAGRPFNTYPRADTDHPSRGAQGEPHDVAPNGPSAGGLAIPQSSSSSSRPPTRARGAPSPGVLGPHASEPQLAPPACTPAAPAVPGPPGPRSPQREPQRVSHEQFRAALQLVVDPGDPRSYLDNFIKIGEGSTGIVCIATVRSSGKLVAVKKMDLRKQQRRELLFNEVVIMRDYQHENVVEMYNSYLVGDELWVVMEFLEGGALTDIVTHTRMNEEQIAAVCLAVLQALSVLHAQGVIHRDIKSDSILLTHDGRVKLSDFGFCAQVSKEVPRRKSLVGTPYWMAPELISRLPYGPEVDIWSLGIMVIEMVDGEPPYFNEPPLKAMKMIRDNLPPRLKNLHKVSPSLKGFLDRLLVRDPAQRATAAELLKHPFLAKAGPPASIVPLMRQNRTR
Molecule O=C1C(Cl)=C(N2C(=O)CCC2=O)C(=O)c2ccccc21 has a residual activity of 96%. Molecule O=C(Nc1ccc(Cl)cc1)c1ccccc1NCc1ccncc1 has a residual activity of 99%. For O=C(O)/C=C/c1cc(Br)c(Br)c(Br)c1Br, the residual activity was 101%. With COc1ccc(-c2cnc3c(-c4ccsc4)cnn3c2)cc1 the residual activity was 94%. Work on Nc1n[nH]c2nc3ccccc3nc12 yielded a residual activity of 85%. For O=C(c1cc2cc(O)ccc2[nH]1)c1cc2cc(O)ccc2[nH]1, the residual activity was 30%. Molecule Oc1cccc(-c2nc(N3CCOCC3)c3oc4ncccc4c3n2)c1 has a residual activity of 93%. In the case of O=C(NC(NC(=S)Nc1ccc(F)c([N+](=O)[O-])c1)C(Cl)(Cl)Cl)C(c1ccccc1)c1ccccc1 (centres undefined), the residual activity is reported as 97%. Work on CCCCc1c(-c2ccc(OC)cc2)[nH]c2nccnc12 yielded a residual activity of 68%. In the case of CCCC(=O)Oc1ccc2[nH]c(C(=O)c3cc4ccccc4[nH]3)cc2c1, the residual activity is reported as 84%. NC(=O)Nc1sc(-c2ccc(F)cc2)cc1C(N)=O gave a residual activity of 14%. COc1cc2nccc(Oc3ccc(NC(=S)NC(=O)c4ccccc4C)cc3)c2cc1OC showed a residual activity of 90%. O=C1Cc2c([nH]c3ccc(Br)cc23)-c2ccccc2N1 gave a residual activity of 3%. In the case of NCCNc1ncc(C(N)=O)c(Nc2cccc(C(F)(F)F)c2)n1, the residual activity is reported as 9%. With O=C1Nc2ccc(Cl)cc2/C1=C/c1cc(Cl)c(O)c(Cl)c1 the residual activity was 68%. CC(C)N(CCC(=O)c1ccc2ccccc2c1)Cc1ccccc1 gave a residual activity of 79%. CC(C)(C)n1nc(Cc2cccc3ccccc23)c2c(N)ncnc21 showed a residual activity of 61%. COc1ccc(Cl)cc1NC(=O)Nc1cc(C)nc2ccccc12 gave a residual activity of 88%. Molecule O=c1cc(N2CCNCC2)oc2c(-c3ccccc3)cccc12 has a residual activity of 85%.
